Screens from PubChem BioAssay.
RGS4 inhibitor: human RGS4 inhibition. P49798. Transcreener GDP fluorescence polarization, RGS4-accelerated GTP hydrolysis. Potency, µM (series often up to 114 µM), for inactives: top-dose activity change, negative = inhibition, hits mostly inhibitors. 0.039% of 390,000 active. AID 504845; further: potency means the concentration at half of the fitted maximal effect; nearly all actives have a fitted effect of over 75% in size
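MLSMR compounds (23 nl, pin-transferred) preincubated 10 min at room temperature with a 500nM (2x) first reagent, then RGS4 at 900nM (2x) plus Transcreener GDP mix added; fluorescence polarization (620/688 nm) read before and after 90 min at 30 °C.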
KCNH2 WT inh: KCNH2 (human, wildtype) channel inhibition. Q12809. AID 720551. U2OS, BacMam KCNH2, thallium flux FluxOr; stronger effect = lower value. 0.37% of 340,000 active. activity change, % at 1.84 µM;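 active means maximum activity change below -70%; inconclusive means maximum activity change between -70% and -50%; inactive means maximum activity change above -50%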
Target sequence (Q12809 whole entry, looked up): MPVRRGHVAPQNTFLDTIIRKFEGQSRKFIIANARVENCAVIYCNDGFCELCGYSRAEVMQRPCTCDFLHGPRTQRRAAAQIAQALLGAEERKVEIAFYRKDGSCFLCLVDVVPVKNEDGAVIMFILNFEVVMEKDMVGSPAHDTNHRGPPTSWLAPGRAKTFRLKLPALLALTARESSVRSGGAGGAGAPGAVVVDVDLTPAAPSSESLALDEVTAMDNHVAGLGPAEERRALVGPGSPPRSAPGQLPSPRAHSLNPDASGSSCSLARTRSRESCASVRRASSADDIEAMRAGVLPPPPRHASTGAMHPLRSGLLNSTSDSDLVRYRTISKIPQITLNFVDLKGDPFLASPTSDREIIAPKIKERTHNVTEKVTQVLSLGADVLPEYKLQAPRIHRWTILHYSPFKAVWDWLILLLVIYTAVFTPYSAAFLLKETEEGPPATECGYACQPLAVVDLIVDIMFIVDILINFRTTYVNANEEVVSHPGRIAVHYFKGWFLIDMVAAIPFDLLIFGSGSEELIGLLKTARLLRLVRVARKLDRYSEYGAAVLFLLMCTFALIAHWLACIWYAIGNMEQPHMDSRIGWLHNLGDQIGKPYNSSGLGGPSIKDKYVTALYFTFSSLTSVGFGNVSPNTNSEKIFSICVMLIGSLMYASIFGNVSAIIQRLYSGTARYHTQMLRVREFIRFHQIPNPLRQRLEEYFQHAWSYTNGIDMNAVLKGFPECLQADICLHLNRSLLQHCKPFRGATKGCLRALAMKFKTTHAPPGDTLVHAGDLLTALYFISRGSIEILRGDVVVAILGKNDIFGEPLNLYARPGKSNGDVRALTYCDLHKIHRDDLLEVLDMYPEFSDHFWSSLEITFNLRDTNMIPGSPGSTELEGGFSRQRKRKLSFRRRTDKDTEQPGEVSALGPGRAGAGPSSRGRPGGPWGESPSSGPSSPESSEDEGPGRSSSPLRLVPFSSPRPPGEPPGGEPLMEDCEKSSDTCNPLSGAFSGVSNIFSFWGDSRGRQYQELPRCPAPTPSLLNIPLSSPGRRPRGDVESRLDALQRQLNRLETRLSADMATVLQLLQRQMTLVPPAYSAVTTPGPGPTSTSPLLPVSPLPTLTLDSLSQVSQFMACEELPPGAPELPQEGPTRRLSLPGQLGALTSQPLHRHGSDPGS
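U2OS cells were transduced with wild-type KCNH2 virus (2.03 x 10^8 / mL) for 4 h at room temperature, then cultured overnight at 37 C. Thallium flux was read with FluxOr dye. Rate constants were normalized to DMSO controls.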
GCN5L2 inh: blocks human GCN5L2 histone acetyltransferase; Potency, µM (top dose mostly 58.9 µM), for the others: at the highest dose activity change, negative = inhibition, actives largely listed as inhibitors; 0.21% of 390,000 active; Q92830; AID 504327; GCN5L2 HAT assay, ThioGlo1 CoA-SH fluorescence; further: potency means the concentration at half of the fitted maximal effect
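GCN5L2 (20 nM) in 50mM HEPES pH 7.5, 0.1mM EDTA, 0.01% Tween-20 preincubated 15 min with compounds at room temperature. Reaction started with H3(1-25) 75uM, acetyl-CoA 70uM, ThioGlo1 50uM; CoA-thiol fluorescence (Ex340/Em540) read at 0 and 20 min.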
Pin1 inh: human Pin1 inhibition; Potency, µM (series often up to 115 µM), for inactives: at the highest dose activity, negative = inhibition, most hits filed as inhibitors; 0.009% of 390,000 active; Pin1 FP peptide displacement, HiFluor488, 10 min; Q13526; active means well fitted inhibition curve with a large enough effect in the polarisation, with a control signal flat, not every such curve was filed as active; inconclusive means small, poorly fitted or top-dose-only effect, or effect the other way, or a change in a side signal; inactive means no such curve, though single readings can be large or run the other way; the % refers to the polarisation; further: potency means the concentration at half of the fitted maximal effect
KCNH2 3.1 inh: inhibitors of human KCNH2 3.1 potassium channel isoform; U2OS KCNH2 3.1, thallium flux FluxOr; stronger effect = lower value; AID 720553; activity change, % (tested at about 1.8 µM); 0.95% of 340,000 active;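 active means maximum activity change below -70%; inconclusive means maximum activity change from -70% to -50%; inactive means maximum activity change above -50%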;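 further: thallium influx rate constant from kinetic fluorescence after stimulation buffer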
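Channel expression came from 3.1 mutant virus (1.77 x 10^8 /mL) applied to suspended U2OS cells for 4 h. Flux was tracked with FluxOr dye plus Red40 quencher, and kinetic rate constants normalized to controls.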
Tb PGK inh: T. brucei PGK inhibition | PGK/GAPDH coupled, Kinase-Glo luminescence, 60 min | Potency, µM (top dose mostly 57.5 µM), without a hit: top-dose activity change, negative = inhibition, usual class: inhibitors | AID 602233 | P07378 | 0.043% of 380,000 active; further: potency means the concentration at half of the fitted maximal effect; nearly all actives have a fitted effect of over 60% in size
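Luminescent ATP detection (Kinase-Glo Plus) follows a 60-minute room-temperature incubation, with wells lacking PGK as controls. Buffer: 100 mM TEA (pH 7.6), 5 mM MgCl2, 0.01% Tween-20. Coupling enzyme GAPDH (100 nM final) supplies unstable 1,3-BPG in-well.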
* = called active by the depositor; i = inactive; ? = inconclusive; · = no result shown; [ ] = another dose, or the depositor's remark. Shown are actives, neighbours in structure and some others; about 1.2% of the full set was active somewhere. Unless noted, the call rests on the fitted dose curve; in most records, active means well fitted curve in the direction sought with a large enough effect; inconclusive means small, poorly fitted or top-dose-only effect, or another doubt; inactive means no such curve, though single readings can be large; an effect the other way counts as inactive or inconclusive. On the % scale 0 is the no-effect control and ±100 the full control effect.

SMILES	RGS4 inhibitor	KCNH2 WT inh	GCN5L2 inh	Pin1 inh	KCNH2 3.1 inh	Tb PGK inh
CO[C@H]1[C@@H](OC(N)=O)[C@H](O)[C@@H](Oc2ccc3c(O)c(NC(=O)c4ccc(O)c(CC=C(C)C)c4)c(=O)oc3c2C)OC1(C)C	·	·	0%[21.4 µM]	·	·	·
CCC(C)(CCN1CCOCC1)N(Cc1cc2ccccc2n(C)c1=O)C(=O)C1CCCCC1 (configuration not stated)	·	·	·	1%	·	·
NC(=O)OC[C@H](O)COc1ccc(Cl)cc1	·	·	14µM*	·	·	·
Cc1noc(C)c1-c1nc(NCc2cccs2)c2ccccc2n1	·	·	22µM*	·	·	·
COc1ccc(C2c3[nH]c4ccccc4c3CCN2Cc2cccn2-c2ncccn2)cc1C (configuration not stated)	-24%	?	-25%	18%	-79*	i
O=C(O)c1cccc(-n2sc3ccccc3c2=O)c1	-133%	2	1.3µM*	-14%	-10	-10%
CCOC(=O)C1(CCOc2ccccc2)CCN(Cc2cccc(F)c2)CC1	5%	-30	-4%	-1%	?	-9%
CCCOc1ccc(C(=O)N2CCN(c3ccc(NC(=O)CC)cc3Cl)CC2)cc1	-5%	-48	-4%	1%	-86*	-5%
O=c1oc2ccccc2n1CCCOc1ccccc1Cl	0%	·	-8%	3%	·	0%
COc1cccc(/C=N/N2CCN(c3ccccc3OC)CC2)c1	-31%	-25	-26%	1%	-120*	-10%
CS(=O)(=O)c1ccc(C(O)C(CO)NC(=O)C(Cl)Cl)cc1 (configuration not stated)	·	·	7%	·	·	·
O=C(COc1ccccc1[N+](=O)[O-])Nc1ccc2oc(=O)ccc2c1	4%	0	-1%	-3%	9	-8%
CC[C@H](C(=O)[C@H](C)[C@H](O)[C@H](C)CCc1ccc(C)c(O)c1C(=O)O)[C@H]1O[C@](CC)([C@@H]2CC[C@@](O)(CC)[C@H](C)O2)C[C@H]1C	·	·	0%[21.4 µM]	·	·	·
O=C(COC(=O)/C=C/c1ccc([N+](=O)[O-])cc1)NC(c1ccccc1)c1ccccc1	-3%	-133*	3%	-3%	-11	i
Cc1[nH]n(-c2ccccc2)c(=O)c1N=Nc1ccc(F)cc1	-13%	30	26%	5%	-79*	i
CCn1c(=S)[nH]c2scc(-c3cccs3)c2c1=O	-45%	-18	-5%	1%	24	7%
O=C(CN1CCN(C(=O)c2ccccc2)CC1)Nc1ccc(Cl)cc1F	-35%	21	-4%	-4%	-26	-9%
CCCCc1nn2c(=O)cc(COC(=O)c3ccccc3NC(=O)c3cccc(C)c3)nc2s1	-5%	·	-20%	3%	·	-4%
Cc1ccc(-c2csc(N3CCC[C@@H]3C(=O)NCCn3c(-c4ccncc4)nc4ccccc43)n2)cc1	-7%	6	-13%	-2%	-105*	i
CN(c1ccc(Cl)cc1)S(=O)(=O)c1nnc(NC(=O)C2CCCCC2)s1	-28%	·	-2%	-9%	·	-3%
COc1cccc(/C=N/Nc2nn3cnnc3c3ccccc23)c1O	-29%	5	-15%	-1%	1	-7%
CC(C)c1ccc(NC(=O)C2CCN(C(=O)[C@@H]3Cc4ccccc4CN3)CC2)cc1	14%	-17	-8%	1%	-88*	-3%
